40 compounds from PubChem BioAssay (Tox21) can be followed below.

Molecules are shown by their SMILES. Records with an inconclusive call do not appear. Where a call stands in place of a potency, no number is given. Active and inactive are the calls of the source. Calls come from the whole dose curve.

This test can be described thus: qHTS assay for small molecules that induce genotoxicity in human embryonic kidney cells expressing luciferase-tagged ATAD5 - cell viability (AID 651634). Note: nearly all actives have a fitted effect of over 25% in size. The conditions noted are these: HEK293T ATAD5-luc cells viability, CellTiter-Fluor, 15.5 h; series mostly up to 83.3 µM. An excerpt:
National Center for Advancing Translational Sciences [NCATS]
NIH Chemical Genomics Center [NCGC]
U.S. Environmental Protection Agency [EPA]
National Institutes of Environmental Health Sciences [NIEHS]
National Toxicology Program [NTP]
U.S. Food and Drug Administration [FDA]
Enhanced Level of Genome Instability Gene 1 (ELG1; human ATAD5) protein levels increase in response to various types of DNA damage. Using a luciferase reporter-gene tagged with ElG1, a cell-based assay [developed by Kyungjae Myung, NHGRI, NIH] was used to measure the induction of ATAD5 in human embryonic kidney cells (HEK293T). So, increase in luciferase activity can be used to identify the compounds that cause genetic stress. In addition to genotoxicity, these cells were also used to test for cytotoxicity by measuring the protease activity within live cells.
Tox21 Assay Protocol Summary:
For cytotoxicity screening, 2,000 cells in 5 uL/well were dispensed into white, solid-bottom 1536-well plates using a Multidrop Combi (Thermo Scientific) dispenser. Following transfer of 23 nL compound or DMSO vehicle by a pin tool, the plates were incubated 15.5 hr at 37C and 5% CO2. 1 ul CellTiter-Fluor reagent (Promega, Madison, WI) was then added to each plate and following 30 min incubation at 37C, fluorescence intensity was quantified on a ViewLux CCD-based plate reader.
(In general: Quantitative high-throughput screening tests each substance at several concentrations.)
For the compound `Clc1cnc(Oc2ccc(Oc3ncc(Cl)cc3Cl)cc2)c(Cl)c1`, the Potency entry was “inactive”.
Turning to `Cc1ccc(N)cc1`, the Potency result is “inactive”.
To `CCCOC(=O)c1ccccc1C(=O)OCCC` belongs “inactive”; to `Cc1ccccc1N`, “inactive”; to `Cc1cccc(N)c1`, “inactive”.
To `C[C@]12CC[C@H](O)CC1=CC[C@@H]1[C@@H]2CC[C@]2(C)C(=O)CC[C@@H]12` belongs “inactive”.
To `Cc1cccc(C)c1NC(=O)CN1CCCC1=O` belongs “inactive”; to `CC(C)c1cccc(C(C)C)c1O`, “inactive”; to `CCOP(=S)(OCC)Oc1ccc([N+](=O)[O-])cc1`, “inactive”.
With `C=CC#N`, the Potency entry was “inactive”.
For the compound `Cc1cc(O)ccc1Cl`, the Potency entry is “inactive”.
On to `CNC(=O)O/N=C(\SC)C(=O)N(C)C`, for which the Potency result was “inactive”.
To `N#CN=C(N)N` belongs “inactive”.
For the compound `O=P1(NCCCl)OCCCN1CCCl` (stereo not given), the Potency entry is “inactive”.
For the compound `[N-]=[N+]=CC(=O)OC[C@H](N)C(=O)O`, the Potency entry is “inactive”.
To `O=[N+]([O-])c1ccc(Cl)cc1` belongs “inactive”.
Turning to `Nc1nc(N)nc(NC2CC2)n1`, the Potency result is “inactive”.
In the case of `Cl/C=C/Cl`, the Potency result was “inactive”.
To `CCCCCCCCCCCCCCCCCC(=O)O` belongs “inactive”; to `OCc1ccco1`, “inactive”.
On to `CNC(=O)O/N=C/C(C)(C)S(C)=O` (stereo not given), for which the Potency entry is “inactive”.
To `OCCCCO` belongs “inactive”.
To `O=C(O)C1C(C(=O)O)C2(Cl)C(Cl)=C(Cl)C1(Cl)C2(Cl)Cl` (stereo not given) belongs “inactive”.
To `Nc1cccc(Cl)c1` belongs “inactive”.
In the case of `Cc1cccc(N)c1C`, the Potency entry is “inactive”.
As for `CC(C)(C)C(=O)CCl`, the Potency result was “inactive”.
As to `CCNc1nc(Cl)nc(NC(C)C)n1`, the Potency result was “inactive”.
To `CC(C)CCCCCCOC(=O)c1ccccc1C(=O)OCCCCCCC(C)C` belongs “inactive”; to `Oc1c(Br)cc(Br)cc1Br`, “inactive”; to `Cc1ccc(O)c(C)c1`, “inactive”.
As to `ClCCOCCCl`, the Potency result was “inactive”.
To `CNC(=O)O/N=C/C(C)(C)SC` belongs “inactive”; to `CCOC(=O)CC(SP(=O)(OC)OC)C(=O)OCC` (stereo not given), “inactive”.
`CSc1nnc(C(C)(C)C)c(=O)n1N`: the Potency result was “inactive”.
Regarding `Oc1ccc(Cl)cc1`, the Potency entry is “inactive”.
To `CNC(=O)Oc1cccc2ccccc12` belongs “inactive”; to `ClC(Cl)c1ccccc1`, “inactive”; to `c1ccc2c(c1)CCCC2`, “inactive”.
Turning to `OCC(O)CCl` (stereo not given), the Potency result is “inactive”.
As for `Cc1cccc(C)c1N`, the Potency result is “inactive”.
